The nature of assay [1]: growth inhibition of DIPG glioma cells, dose response, cell-based, SU-DIPG-XVII, MIPE5.0, CellTiter-Glo, qHTS (AID 1347060; cut-off not given, nearly all actives have AC50 up to about 26 µM;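 note: cells exposed to compound for 48 hours before viability readout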). Conditions: SU-DIPG-XVII viability, CellTiter-Glo ATP luminescence. For orientation: ATP-based viability assays read luminescence as a measure of living cells.
Assay [2] is described as follows: growth inhibition of DIPG glioma cells, dose response, cell-based, SU-DIPG-XIII, MIPE5.0, CellTiter-Glo, qHTS (AID 1347064; cut-off not given, nearly all actives have AC50 up to about 23 µM;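 note: cells exposed to compound for 48 hours before the viability read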). Particulars: SU-DIPG-XIII viability, CellTiter-Glo ATP luminescence.
Assay [3] can be described thus: viability loss in pontine glioma line – cell-based, SU-DIPG-XXV, MIPE5.0, CellTiter-Glo, qHTS, dose response (AID 1347065; cut-off not given, nearly all actives have AC50 up to about 26 µM;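 note: cells exposed to compound for 48 hours before ATP readout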). Conditions: CellTiter-Glo ATP luminescence.
A short description of assay [4]: JHH-DIPG-1 glioma cell viability, MIPE5.0 library, CellTiter-Glo luminescence, qHTS (AID 1347067; cut-off not given, nearly all actives have AC50 up to about 26 µM;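 note: cells exposed to compound for 48 hours before readout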). Particulars: JHH-DIPG-1 glioma viability, CellTiter-Glo ATP luminescence.
A short description of assay [5]: SU-DIPG-XXV glioma cell viability, MIPE5.0 library, qHTS (AID 1347068; cut-off not given, nearly all actives have IC50 up to about 30 µM;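 note: cells exposed to compound for 48 hours before viability readout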). A general note: In qHTS, concentration-response curves come from the screen itself.
Assay [6] is described as follows: sensitizers of A549 cells to miR-34 induction, primary screen, imaging, A549 dox-inducible miR-34, nuclei and caspase counts (AID 1347080;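 active = compounds whose cell count with miR-34 switched on is under 0.7 times the count with it off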). Conditions: A549 miR-34 inducible, Hoechst nuclei count, 48 h.
Assay [7] is described as follows: modifiers of HSF1 nuclear foci, imaging, Selleck Cancer Library (AID 1347162; in the data active = plate-normalised HSF1 focus index below about 0.46). Conditions: human cells, at 10 µM; SSMD: measured here: HSF1 foci SSMD mean; cell count: measured here: cell number; plate-normalised HSF1 focus index: stronger effect = lower value.
Assay [8] can be described thus: survival rescue of mitochondrial mutant cells in low glucose, primary screen, MELAS cybrids, Rieske KO mouse fibroblasts, CellTiter-Glo (AID 1508586;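 active = mean z-score across replicates of 1.96 or higher in either the MELAS or the Rieske mutant cell line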;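 note: z relative to plate mean and SD of compound and empty wells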).
The nature of assay [9]: ovarian cancer cell viability with rucaparib, profiling panel, oncology-focused library, rucaparib conditional (AID 1508598). Particulars: patient-derived ovarian cancer cells, CellTiter-Glo viability, 144 h, stronger effect = lower value.

From PubChem BioAssay come the findings set out here.

Several values for one entry are separate records, joined by “and”; a condition that tells them apart may be missing. Identical values can stand only once. Records with an inconclusive call do not appear. Activity calls are given as the source filed them.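 Rule for the calls, unless noted: active = normalized viability below 100% at a tested concentration; inactive = the rest.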

As a reminder, the AC50 is the concentration giving half of the maximal activity seen. A word on the IC50: it is the concentration at which inhibition is half-maximal. Broadly, the viability is a read-out of living cells in per cent, often relative to untreated cells.

As for `FC(F)(F)c1ccc(Nc2nc(-c3c(C(F)(F)F)nc4ccccn34)cs2)cc1`, the concentration at half-maximal activity (AC50) was 0.372 µM (active) in [1], 14.8 µM (active) in [2], 0.372 µM (active) in assay [3] and 1.86 µM (active) in assay [4]. Also, in assay [5], the IC50 is 3.32 µM (active).
For the molecule `COc1cc(Nc2ncc(F)c(Nc3ccc4c(n3)NC(=O)C(C)(C)O4)n2)cc(OC)c1OC`, the AC50 in assay [1] was 1.18 µM (active); in assay [2] it was 1.86 µM (active); in assay [3] it was 1.32 µM (active); in [4] it was 5.9 µM (active). The fold change in assay [6] (stronger effect = lower value, cell number ratio, induced over uninduced) was 1.02 (inactive) and 1.15 (inactive); in assay [6] (measured here: relative caspase fold change +Dox/-Dox), 0.841 and 0.707. Besides, the cell count was 1550 and 1090 in assay [6] (measured here: total cells with miR-34 induction, stronger effect = lower value); 1520 and 950 in assay [6] (measured here: total cells without miR-34 induction); 7530 in assay [7]. In assay [7], this molecule gave an SSMD of 2.8. Also, the plate-normalised HSF1 focus index in [7] was 1.18 (inactive). The z-score is -0.458 (inactive) and -0.514 (inactive) in assay [8] (MELAS cybrid survival, CellTiter-Glo 48 h, stronger effect = higher value); 0.0101 and 0.0182 in [8] (Rieske KO mouse fibroblast survival, CellTiter-Glo 72 h). Also, the viability in assay [9] (at 0.000305 µM, OCI-C5x cells, with rucaparib 10 µM, 100% = cells with rucaparib alone) was 109% (inactive); in assay [9] (at 0.000305 µM, OCI-C5x cells, without rucaparib) it was 101% (inactive); in [9] (at 0.000305 µM, OCI-P5x cells, with rucaparib 20 µM, 100% = cells with rucaparib alone) it was 83% (active); in assay [9] (at 0.000305 µM, OCI-P5x cells, without rucaparib), 96.3% (active); in assay [9] (at 0.00122 µM, OCI-C5x cells, with rucaparib 10 µM, 100% = cells with rucaparib alone) it was 111% (inactive); in assay [9] (at 0.00122 µM, OCI-C5x cells, without rucaparib) it was 109% (inactive). Besides, the viability was 82.7% (active) in assay [9] (at 0.00122 µM, OCI-P5x cells, with rucaparib 20 µM, 100% = cells with rucaparib alone); 86.9% (active) in [9] (at 0.00122 µM, OCI-P5x cells, without rucaparib); 111% (inactive) in [9] (at 0.00488 µM, OCI-C5x cells, with rucaparib 10 µM, 100% = cells with rucaparib alone); 111% (inactive) in assay [9] (at 0.00488 µM, OCI-C5x cells, without rucaparib); 78.5% (active) in assay [9] (at 0.00488 µM, OCI-P5x cells, with rucaparib 20 µM, 100% = cells with rucaparib alone); 95.2% (active) in [9] (at 0.00488 µM, OCI-P5x cells, without rucaparib). In addition, the viability in [9] (at 0.0195 µM, OCI-C5x cells, with rucaparib 10 µM, 100% = cells with rucaparib alone) was 118% (inactive); in assay [9] (at 0.0195 µM, OCI-C5x cells, without rucaparib), 112% (inactive); in [9] (at 0.0195 µM, OCI-P5x cells, with rucaparib 20 µM, 100% = cells with rucaparib alone) it was 70.2% (active); in [9] (at 0.0195 µM, OCI-P5x cells, without rucaparib) it was 74.2% (active); in [9] (at 0.0781 µM, OCI-C5x cells, with rucaparib 10 µM, 100% = cells with rucaparib alone), 107% (inactive); in assay [9] (at 0.0781 µM, OCI-C5x cells, without rucaparib), 114% (inactive). The viability in assay [9] (at 0.0781 µM, OCI-P5x cells, with rucaparib 20 µM, 100% = cells with rucaparib alone) was 59.3% (active); in assay [9] (at 0.0781 µM, OCI-P5x cells, without rucaparib), 55% (active); in assay [9] (at 0.313 µM, OCI-C5x cells, with rucaparib 10 µM, 100% = cells with rucaparib alone) it was 112% (inactive); in assay [9] (at 0.313 µM, OCI-C5x cells, without rucaparib), 126% (inactive); in [9] (at 0.313 µM, OCI-P5x cells, with rucaparib 20 µM, 100% = cells with rucaparib alone), 46.3% (active); in assay [9] (at 0.313 µM, OCI-P5x cells, without rucaparib), 50% (active). Further, the viability in [9] (at 1.25 µM, OCI-C5x cells, with rucaparib 10 µM, 100% = cells with rucaparib alone) is 116% (inactive); in assay [9] (at 1.25 µM, OCI-C5x cells, without rucaparib), 127% (inactive); in assay [9] (at 1.25 µM, OCI-P5x cells, with rucaparib 20 µM, 100% = cells with rucaparib alone), 81.5% (active); in [9] (at 1.25 µM, OCI-P5x cells, without rucaparib) it was 99.3% (active); in [9] (at 5 µM, OCI-C5x cells, with rucaparib 10 µM, 100% = cells with rucaparib alone) it was 122% (inactive); in assay [9] (at 5 µM, OCI-C5x cells, without rucaparib) it was 151% (inactive). Moreover, the viability in assay [9] (at 5 µM, OCI-P5x cells, with rucaparib 20 µM, 100% = cells with rucaparib alone) was 79% (active); in assay [9] (at 5 µM, OCI-P5x cells, without rucaparib) it was 96.9% (active).
Regarding `O=C(Nc1cc(Oc2cc(F)c(NC(=O)C3(C(=O)Nc4ccc(F)cc4)CC3)cc2F)ccn1)C1CC1`, the AC50 in assay [1] was 14.8 µM (active); in [2], 13.2 µM (active); in assay [3], 9.34 µM (active); in assay [4], 13.2 µM (active). In addition, in assay [5], the IC50 is 18.6 µM (active).
